# According to PubChem BioAssay (NCATS):
# Records with an inconclusive call do not appear. Values without a mark were called inactive. Calls come from the whole dose curve; as a rule, active = well fitted activation curve with a large enough effect; inconclusive = small, poorly fitted or top-dose-only effect; inactive = flat fitted curve, though single readings scatter.
# Experiment: Primary redox qHTS assay for identification of artifact compounds. (AID 1845223);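 note: 0% = DMSO and 100% = reference compound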
# Settings: Amplex Red/HRP redox cycling with DTT, fluorescence; series mostly up to 53.8 µM; redox activity (% of DA3003): at the top concentration
# How it was run: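 Amplex Red (25 uM) and HRP (250 mU/mL) in HBSS, with compounds for 15 min, then 250 uM DTT for 30 min, room temperature, dark. Fluorescence 525/598 nm read; normalized to DMSO and 10 uM DA3003; Hill fit.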
row,Compound,redox activity (% of DA3003)
1,COc1cc2c(Nc3cc(F)c(Cl)c(Cl)c3)ncnc2cc1OCC1CCCN(C)CCC1,12.8%
2,CC(C)CCNC(=O)c1ccc2c(c1)nc(Nc1n[nH]c3ccc(-c4ccccc4OC(F)(F)F)cc13)n2C1CCC(O)CC1 (configuration not stated),-8.13%
3,C/C=C(/C)C(=O)O[C@@H]1C[C@@H](OC(=O)CC(C)C)C2(C)C3C(=O)C=C(C)C2C3C1(C)C (some centres not stated),16.5% [at 25.6 µM]
4,CN(C)C(=O)Nc1cccc(-c2ccc(N(C)C)cc2)c1,-5.99%
5,C=C(C(=O)O)[C@@H]1CC=C(CCC(C)=O)[C@@H](C)CC1,5.48%
6,O=C(NCCCc1ccccc1)c1cccc(-c2cc(O)c3ncccc3c2)c1,-4.51%
7,CC(=O)O[C@@H]1C[C@]2(C)[C@@]3(CCC4[C@@]5(C)CC[C@H](O[C@@H]6O[C@H](C(=O)O)[C@@H](O)[C@H](OC7OC(CO)C(O)C(O)[C@H]7O[C@@H]7O[C@@H](C)[C@H](O)[C@@H](O)[C@H]7O[C@@H]7OC[C@](O)(CO)[C@H]7O)[C@H]6OC6OC(CO)C(O)C(O)C6O)C(C)(C)C5CC[C@]42C)OC[C@@]12CCC(C)(C)CC23 (some centres not stated),8.79% [at 11.5 µM]
8,CN(C)[C@@H]1CCc2[nH]c3ccc(NC(=O)c4ccc(F)cc4)cc3c2C1,-3.72%
9,C=C1CC[C@@H](O)[C@]2(C)C[C@H]3OC(=O)C(=C)[C@H]3CC12 (some centres not stated),6.62%
10,COc1cccc(OCCCN)c1-c1cc(Nc2cnc(C#N)cn2)n[nH]1,-2.84%
11,O=C(Nc1cnc(Cl)nc1)c1ccc(F)c(F)c1,-2.11%
12,N#CC(CCCN1CCC(O)(c2ccc(Cl)cc2)CC1)(c1ccccc1)c1ccccc1,-0.434%
